From PubChem BioAssay AID588413 (Sanford-Burnham Center for Chemical Genomics, 2011)
In all, about 340,000 compounds went through this assay and about 2,500 (0.74%) were called active. The full list was thinned out, with actives kept by preference. Unmarked numbers belong to inactive results.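 The calls were made as follows: active = inhibition above about 55% (limit read from the data); inactive = the rest.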

test: blockers of Gli reporter signaling – luciferase luminescence, Sufu-KO-LIGHT cells, uHTS, primary screen (AID 588413); settings: Sufu-KO-LIGHT fibroblasts, at 5 µM, hits give high values;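 also: 0% = DMSO-treated cells and 100% = wells with medium but no cells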

| SMILES | inhibition |
| --- | --- |
| CC1(C)Cc2c(cnn2-c2cccc(F)c2)C(NC(=O)c2cc[n+]([O-])cc2)C1 (centres undefined) | -1.99% |
| COC(=O)CNC(=O)c1cc(-c2ccncc2)nc2ccccc12 | -8.23% |
| CCn1cc(C(=O)NCC2COc3ccccc3O2)c2cc(OC)c(OC)cc2c1=O (centres undefined) | 10.7% |
| COc1ccc(Br)cc1/C=N/Nc1ccc(Cl)c(C(=O)O)c1 | 8.66% |
| CC(C)Nc1nnc(SCC(=O)/C=C2\N(C)c3ccccc3C2(C)C)s1 | 2.92% |
| C=CCOC(=O)C1=C[C@H](c2ccc(Br)cc2)C[C@H](OCCCCO)O1 | -1% |
| CCCOc1ccc(Cc2c(Cl)nc(SC)nc2NC)cc1 | 57.3% (active) |
| CC[C@H]1CN2CCc3cc(OC)c(OC)cc3[C@@H]2C[C@@H]1C[C@H]1NCCc2cc(OC)c(OC)cc21 | 71.3% (active) |
| Cc1ccc(O)c(NC(=S)NC(=O)COc2ccc(Br)cc2)c1 | -1.7% |
| CN(CC(=O)NC(=O)Nc1ccccc1F)Cc1ccccc1 | -0.74% |
| COc1ccc(CCNC(=O)C(=O)NCC2OCCN2S(=O)(=O)c2cccs2)cc1OC (centres undefined) | 1.51% |
| COc1ccc(-n2nnc3c(=O)n(CC(=O)OCc4ccccc4)cnc32)cc1 | 1.46% |
| Cc1ccc(C)c(OCC(=O)NNC(=O)C2CCC2)c1 | 3% |
| COc1ccc(C2=Nn3c(nnc3-c3ccccc3OC)SC2)cc1OC1CCCC1 | 67.1% (active) |
| CNC(=O)c1ccsc1NC(=O)c1ccc(S(=O)(=O)N2CCc3ccccc32)cc1 | 5.3% |
| CCN(CC)S(=O)(=O)c1ccc(OC(C)C)c(N)c1 | -7.56% |
| CCOP1(=O)C=C(C(C)(C)C)OC1c1ccc(F)cc1 (centres undefined) | 8.49% |
| COc1ccc2c(c1)CCNC2Cc1ccc(OC)c(O)c1 (centres undefined) | 7.38% |
| COc1cc(C)cc(CN2CCC(Cc3ccccc3)CC2)c1O | 15.5% |
| CC[n+]1cc(C)ccc1/C=C/c1ccc(N(C)C)cc1 | 81.8% (active) |
| N#Cc1ccc(C(=O)Nc2nc(-c3cccs3)c(C(=O)C(F)(F)F)s2)cc1 | 62.5% (active) |
| CCNc1nc(SCCOc2ccccc2)nc(N(C)C)n1 | 17.6% |
| O=C(NOCc1ccccc1)c1cccc([N+](=O)[O-])c1 | -14.1% |
| Cc1ccc(CN(CC(=O)NC2CCCCC2)C(=O)c2csnn2)cc1 | -19.5% |

| SMILES | inhibition |
| --- | --- |
| O=C(COc1cccnc1[N+](=O)[O-])Nc1ccc(Cl)cc1F | -19.8% |
| O=C(Nc1ccc(S(=O)(=O)Nc2nccs2)cc1)c1cc(-c2ccncc2)nc2ccccc12 | 0.2% |
| COc1ccc2c(c1)c(=Cc1ccc(N(C)C)cc1)c1cc(-c3ccccc3)[n+](C)n12 | 71.7% (active) |
| COCCn1c(CN(Cc2ccccc2)Cc2ccccc2)nc2c1c(=O)n(C)c(=O)n2C | 9.35% |
| CCCCCCCCCCOC(=O)Cn1c(COc2ccc(C)cc2)[n+](C)c2ccccc21 | 83.1% (active) |
| Cc1ccc(F)c(NC(=O)CCc2ccccc2)c1 | -20.7% |
| CC1(C)CCSC(/C=C/c2ccccc2)=N1 | 4.7% |
| Cc1ccc(C)c(NS(=O)(=O)c2c(C)[nH]c(C)c2C(=O)N2CCCCC2)c1 | -12.2% |
| COc1ccc(NC(=O)CCC(=O)Nc2cc(OC)c(NC(=O)c3ccco3)cc2OC)c(OC)c1 | 15.2% |
| CN(C)c1ccc(CSc2ccccc2)cc1 | -50.9% |
| COc1ccc(C(=O)OCC(=O)NCC2CCCO2)cc1[N+](=O)[O-] (centres undefined) | -0.12% |
| CCN(CC(=O)Nc1cc(Cl)ccc1C)C(=O)CSCc1ccccc1 | -4.34% |
| CCOC(=O)c1ccc(S(=O)(=O)N(CCO)Cc2cc3cc(OC)c(OC)cc3[nH]c2=O)cc1 | 1.66% |
| CCNC(=S)NNC(=O)c1ccc2ncccc2c1 | -4.73% |
| COc1ccc(-n2c(Cc3cccn3C)nnc2SCC(=O)Nc2cc(C)cc(C)c2)cc1 | 0.63% |
| COc1ccc(OC)c(Cc2nnc(CCC(=O)NC3CCCC3)o2)c1 | -18.7% |
| O=C(OC1CCOC1=O)c1ccc(-c2nc3ccccc3s2)s1 (centres undefined) | -21% |
| CSc1ncccc1C(=O)Nc1ccc(C)cn1 | -28.8% |
| CCCN(c1ccc(C)cc1)c1nc(=O)c2cccnc2s1 | 11.6% |
| N#Cc1c(-c2cccs2)nc(SCC(=O)c2ccc(Br)cc2)[nH]c1=O | 4.3% |
| Cc1ccc(CN2CCN(c3ncccn3)CC2)c(C)c1 | 1.86% |
| COc1ccc(C(=O)COC(=O)Cn2cnc3c2c(=O)n(C)c(=O)n3C)c(OC)c1 | 3.81% |
| Cc1cc(C(=O)NC2CC(C)(C)Cc3c2cnn3-c2ccccc2)n[nH]1 (centres undefined) | 7.64% |
| COc1ccccc1-c1nnc2n1N=C(c1ccc(OC(F)F)c(OCC3CC3)c1)CS2 | 23.1% |

| SMILES | inhibition |
| --- | --- |
| COc1c(O)ccc2c1CN1CCc3cc4c(cc3C1C2)OCO4 (centres undefined) | -25.1% |
| COCCn1cnnc1SCC(=O)Nc1cccc(S(=O)(=O)N2CCCCC2)c1 | -21.3% |
| CC(C)OCCCNc1ncnc2c1[nH]c1ccc(F)cc12 | 62% (active) |
| CN1C(CC(=O)Nc2ccc(Br)cc2)c2ccccc2CC1(C)C (centres undefined) | 75.8% (active) |
| Cc1ccc(C(=O)Nc2sc(Cc3ccc4c(c3)OCO4)c(C)c2C(N)=O)cc1 | -1.06% |
| Cc1ccc(-n2c(SCC(=O)N/N=C/C=C/c3ccccc3[N+](=O)[O-])nc3ccccc3c2=O)cc1 | 14.2% |
| CC(C)C(C)NC(=O)COc1nc2ccccc2nc1N(C)C1CCCCC1 (centres undefined) | -2.52% |
| CCN(CC)C(CNC(=O)CSc1nnnn1-c1cccc(F)c1)c1ccco1 (centres undefined) | 10% |
| CSc1ncccc1C(=O)NCc1ccccc1Cl | -8.35% |
| O=C1Cc2ccccc2Sc2ccc(Cl)cc21 | 3% |
| CCOc1cccc(/C=N/N2C(=O)CSC2=S)c1O | -1.42% |
| CCOc1ccccc1NC(=S)C(=C([O-])c1ccc2c(c1)OCCO2)[n+]1ccc(CC)cc1 | -43.8% |
| CSc1ncccc1C(=O)Nc1nc2ccc(F)cc2s1 | 56.9% (active) |
| CCOC(=O)C1CN(S(=O)(=O)c2ccc(OC)cc2)c2cc(Cl)ccc2O1 (centres undefined) | 21.4% |
| COC(=O)c1cccc(NC(=O)c2cccc(N3C(=O)CCC3=O)c2)c1 | 8.09% |
| COC[C@@H]1NS(=O)(=O)c2ccc(Br)cc2O[C@H]1c1ccccc1 | 15.6% |
| COC(=O)Cc1nc2c(N)nc(N)nc2[nH]c1=O | 5.09% |
| COCCCNC(=S)N1CCCC(c2nc3cc(C)c(C)cc3[nH]2)C1 (centres undefined) | 15.7% |
| CCn1cc(-c2cc(C(=O)O)on2)c(C)n1 | -4.15% |
| Cc1[nH]nc(-c2ccc(OCc3cnn(-c4ccccc4)c3)cc2O)c1Oc1ccc(Cl)cc1 | 4.97% |
| COc1cccc2cc(C(=O)N(C)C)c(=O)oc12 | -0.51% |
| Cn1c(=O)n(C)c2cc(CNc3ccc(N4CCOCC4)c(C(=O)O)c3)ccc21 | 5.36% |
| O=C(Nc1ccnn1C1CCN(Cc2cccc(OCCO)c2)CC1)C1CCCC1 | 10.8% |
| COCCN(C(=O)COC(=O)Cc1cccc(OC)c1)c1c(N)n(Cc2ccccc2)c(=O)[nH]c1=O | -12.3% |

| SMILES | inhibition |
| --- | --- |
| OC(c1ccc(Cl)cc1)C(CN1CCOCC1)c1ccccc1 (centres undefined) | -27.6% |
| COC(=O)Cc1[nH]n(-c2nc3ccccc3s2)c(=O)c1C(C)=Nc1ccc(OC)cc1 | 79.5% (active) |
| COc1ccc(CC(=O)NC(C)c2ccc(Cl)c(Cl)c2)cc1S(=O)(=O)N1CCOCC1 (centres undefined) | -4.33% |
| CCOC(=O)CNC(=O)CSc1nnc(-c2cccc(OC)c2)n1CC | 7.3% |
| CCCN(CCC)C(=S)Nc1cc(C(=O)OC)ccc1C(=O)OC | 1.47% |
| CC(C)c1ccc(C=NNc2ccc([N+](=O)[O-])cn2)cc1 | -110% |
| CC(C)(C)c1ccc(OC2=CS(=O)(=O)c3ccccc32)cc1 | -36.6% |
| C=CCOc1nc2c(c(=O)n(C)c(=O)n2C)n1Cc1ccc(Cl)cc1Cl | 62% (active) |
| O=C(OC12CC3CC(CC(C3)C1)C2)c1ccc(NCc2cc(O)ccc2O)cc1 | 70.4% (active) |
| CC(C)(C)c1ccc(Oc2ccc(N)cc2)cc1 | 76.2% (active) |
| O=C(Cn1cnc2c(nnn2-c2ccccc2)c1=O)N1CCC(Cc2ccccc2)CC1 | -4.74% |
| COc1cc(C2C3C(=O)N(c4ccccc4)C(=O)C3ON2c2ccccc2)ccc1O (centres undefined) | 1.38% |
| COc1ccc(OC)c(C2C3=C(N=c4s/c(=C\c5cccc(O)c5)c(=O)n42)c2ccccc2CC3)c1 (centres undefined) | -4.15% |
| CCCCNc1nc2c(c(=O)n(C)c(=O)n2C)n1Cc1cccc(OC)c1 | 73.1% (active) |
| O=C(O)CCCn1cc(NC(=O)COc2cccc(Cl)c2)cn1 | 62.4% (active) |
| COc1ccc(CCNC(=O)CCn2c(=O)c3ccccc3n(CC(=O)NCC3CCCO3)c2=O)cc1OC (centres undefined) | 2.58% |
| O=c1c2ccccc2nc2n1C(CSCc1cccc(C(F)(F)F)c1)CS2 (centres undefined) | 65.9% (active) |
| COc1ccc(N(CC(=O)Nc2ccc(F)c(F)c2)S(=O)(=O)c2c(C)[nH]c(=O)[nH]c2=O)cc1 | -1.05% |
| CCOC(=O)c1cnc(Nc2nc3ccccc3o2)nc1CSC(=S)N1CCCCC1 | 57.2% (active) |
| CC(C)=NN1C(=O)c2ccccc2NC1(C)C | 0.06% |
| Cc1ccc(N2C(=O)C3C4C=CC(CC4)C3C2=O)cc1Cl (centres undefined) | 6.68% |
| COc1ccc(S(=O)(=O)N2CCCC(C(=O)NCCCn3ccnc3)C2)cc1OC (centres undefined) | 15.1% |
